# Measured values published in PubChem BioAssay AID603 (National Center for Advancing Translational Sciences (NCATS), 2007).
# In all, about 71,000 compounds went through this assay and about 180 (0.25%) were called active. A call without a number means that no potency is given here. This excerpt belongs to a sample that is enriched for actives. Values without a mark were called inactive. Calls come from the whole dose curve; as a rule, active = well fitted curve in the direction sought with a large enough effect; inconclusive = small, poorly fitted or top-dose-only effect; inactive = flat fitted curve, though single readings scatter.
# System: DNA polymerase III holoenzyme (E. coli)
# Experiment: qHTS Assay for Inhibitors of DNA Polymerase III Holoenzyme System
# Settings: reconstituted DNA polymerase III holoenzyme replication, biochemical; series mostly up to 57.1 µM
# Method: NIH Molecular Libraries Screening Centers Network [MLSCN]
# NIH Chemical Genomics Center [NCGC]
# Assay Provider: Charles McHenry, University of Colorado
# E. coli DNA polymerase III holoenzyme complex was assayed for DNA production by fluorescent detection of the double-stranded DNA product with PicoGreen dye. The holoenzyme complex was reconstituted from the following purified protein components: DNA Polymerase III, beta subunit processivity factor, SSB single-stranded DNA binding protein, and Primase. Single-stranded, circular M13Gori was used as a substrate with dNTPs and NTPs also supplied to the substrate reagent. Compounds from the NCGC collection were incubated with the holoenzyme mixture for 15 min at room temperature to allow binding to occur, and then the reaction was started by the addition of substrate. After 30 min incubation at room temperature, PicoGreen solution containing EDTA was added to stop the reaction and to visualize the double-stranded DNA produced. Reaction progress was measured in a ViewLux CCD imager in fluorescence intensity mode by using 480 nm excitation and 540 nm emission filter set.
# NCGC Assay Protocol Summary:
# Buffer. 50 mM Hepes-KOH, pH 7.5, 5 % Glycerol, 0.02% NP40, 30 mM potassium;
# glutamate, 1.5 mM Magnesium Acetate, 16 uM TCEP.
# Buffer in columns 3 and 4 as negative control (no enzyme).
# Substrate solution: 5 uM each dATP, dGTP, dCTP and TTP, 50 uM each GTP, CTP, UTP and 200 uM ATP, 1.4 nM M13gori (final concentrations).
# Enzyme: 154 nM SSB, 2 nM Primase, 1 nM Beta, 0.35 nM Pol III (final concentrations).
# PicoGreen/EDTA: 10 mM Tris-HCl, 10 mM EDTA, 5 uM PicoGreen (final concentrations).
# Control titration: ChemBridge 5805060 (from 10 mM, then 1:2, in duplicate) was pin-transferred to upper half of column 2.
# Three uL of holoenzyme mixture were dispensed to 1536-well Greiner black solid bottom plates. Compounds and controls (23 nL) were transferred via Kalypsys PinTool. The plates were incubated for 15 min at room temperature, and then 1 uL of substrate solution was added to start the reaction. After room temperature incubation for 35 minutes, 1 uL of PicoGreen solution was added to each well and the plates were read 480 nm excitation and 540 nm emission using ViewLux (Perkin-Elmer) High-throughput CCD imager and fluorescence protocol settings.
# Keywords: NIH Roadmap, MLSCN, MLI, MLSMR, qHTS, NCGC, DNA Polymerase III, DNAPol3, DNAPoly3, DNA replication targets
Compound,"activity change, negative = inhibition",Potency
Cc1cccc(N2CCN(C(=O)c3cc4c(=O)[nH]c5ccccc5c4n3C)CC2)c1C,inactive,–
COC(=O)[C@@]1(Cc2ccc(F)cc2)[C@H]2c3cc(C(=O)N4CCCC4)n(Cc4ccc(OC(F)(F)F)cc4)c3C[C@H]2CN1C(=O)c1ccccc1,inactive,–
CC(C)(C)[Si](OCC[C@@H]1C[C@@]1(C)[C@@H](NP(=O)(c1ccccc1)c1ccccc1)c1ccccc1)(c1ccccc1)c1ccccc1,inactive,–
COc1cc(=O)[nH]c(=O)n1C(=O)Cc1ccccc1,inactive,–
O=C(c1ccncc1)N1CCC2(CCN(Cc3cc(C(F)(F)F)cc(C(F)(F)F)c3)CC2)CC1,inactive,–
Cc1c(NC(=O)C(C)OC(=O)c2cc3c4ccccc4n(C)c3s2)c(=O)n(-c2ccccc2)n1C (configuration not stated),inactive,–
CC1Cc2nc(SCC(=O)Nc3ccccc3F)n(C)c(=O)c2S1 (configuration not stated),inactive,–
CC1(C)S[C@@H]2[C@@H](NC(=O)[C@@H](N)c3ccccc3)C(=O)N2[C@H]1C(=O)O,inactive,–
COC(=O)[C@@]1(Cc2ccc(F)cc2)[C@@H]2[C@@H](CC(=O)[C@H]2CC(=O)C(=O)N2CCCC2)CN1C(=O)c1ccccc1,inactive,–
CCNC(=S)NCC,inactive,–
COC(=O)C1(C)C=CCN1C(=O)c1ccccc1 (configuration not stated),inactive,–
C=CCOC(=O)c1ccccc1C(=O)OCC=C,inactive,–
O=C(Nc1ccn(Cc2ccc(F)cc2)n1)c1ccncc1,inactive,–
COC(=O)C1(Cc2ccccc2)C=C2C(=C(C)C(=O)C2C)CN1 (configuration not stated),inactive,–
Cc1cc(=O)oc(C)c1C(=O)NCc1ccc(F)cc1,inactive,–
CCCn1c(C)nc2c(NCCCCN(CC)CC)nc(C)nc21,inactive,–
COc1ccc2[nH]cc(CCNc3cc(-c4ccccc4CN(C)C)ncn3)c2c1,inactive,–
COc1ccc(-n2c(=O)c(-c3cn(C)c4ccccc34)nc3cnc(OC)nc32)cc1,inactive,–
O=c1cc(-c2ccc(O)c(O)c2)oc2cccc(O)c12,inactive,–
Cc1cn(C2C=CC(CO)O2)c(=O)[nH]c1=O (configuration not stated),inactive,–
C[C@@H](C(=O)Nc1ccc2ccccc2c1)[C@@H]1C[C@@]1(C)[C@@H](NC(=O)c1cccnc1)c1ccccc1,inactive,–
CCN(CC)S(=O)(=O)c1ccc(NC(=O)CN(c2cccc(F)c2)S(C)(=O)=O)cc1,inactive,–
CCCC(=O)Nc1c(O)c2ccccc2[nH]c1=O,inactive,–

Compound,"activity change, negative = inhibition",Potency
O=C(CSc1nnc(-c2ccncc2)n1C1CCCCC1)Nc1ccccc1,inactive,–
C/C=C/C=C/C(=O)O,inactive,–
CCN(CC)CCNC(=O)Cn1cnc2sc(C)c(S(=O)(=O)N3CCOCC3)c2c1=O,inactive,–
CN(C)C(=O)c1ccc(-c2cncnc2NC2CCNCC2)cc1,inactive,–
COc1ccc(Cn2cccc(NC(=O)Nc3ccc(C#N)cc3)c2=O)cc1,inactive,–
COc1ccc(N)c(OC)c1,inactive,–
CC(C)Cc1ccc(S(=O)(=O)N2CCN(C(=O)c3ccco3)CC2)cc1,inactive,–
O=S(=O)(/C=C/c1ccccc1)NCCc1ccccn1,inactive,–
Clc1ccc(C=Nc2ccc3c(c2)Cc2ccccc2-3)c(Cl)c1,-10.3% [at 11.4 µM],–
Cc1cc(Nc2ccc(Br)cc2F)n2ncnc2n1,inactive,–
O=C1c2cccc3cccc(c23)N1CN1CCN(c2ccccn2)CC1,inactive,–
CC(C)NC(=O)N1CCCC2(CCN(C(=O)c3cccn3C)CC2)C1,inactive,–
CCCCCCc1ccc(O)cc1O,inactive,–
Oc1ccc(O)c2c(O)cccc12,–,15.8 µM (active)
CCCn1c(-c2ccc(F)cc2)nc2c(NCC3CCCN3CC)nc(C)nc21 (configuration not stated),inactive,–
O=C(Nc1c(-c2ccccc2)nc2c(Br)cc(Br)cn12)c1ccco1,inactive,–
Cc1ccc(N2C(=O)c3oc4ccccc4c(=O)c3C2c2cccnc2)nc1 (configuration not stated),inactive,–
CCn1c(CSc2ncccn2)nnc1SCC(=O)N1c2ccccc2CC1C (configuration not stated),inactive,–
CCOc1ccc(CCNC(=O)C2CCN(c3ccc(N4CCOCC4)nn3)CC2)cc1OCC,inactive,–
COc1cccc2cc(C(C)N(CCCN3CCOCC3)C(=O)Nc3ccc(Cl)cc3)oc12 (configuration not stated),inactive,–
COc1cccc2sc(Nc3nc(C)c(C(C)=O)s3)nc12,inactive,–
O=C(CSc1nc(-c2ccco2)cc(C(F)(F)F)n1)N1CCc2ccccc2C1,inactive,–
N#Cc1cccc(-c2ccc3ncnc(NCc4cccs4)c3c2)c1,inactive,–

Compound,"activity change, negative = inhibition",Potency
c1ccc(Nc2n[nH]nc2-c2ccccc2)cc1,inactive,–
CC[N+](C)(CC)CCC[n+]1c(-c2ccccc2)c2cc(N)ccc2c2ccc(N)cc21,–,2 µM (active)
COCCCNC(=O)c1ccc(CNS(=O)(=O)c2ccc(NC(C)=O)cc2)cc1,inactive,–
CC[C@]1([C@H]2O[C@@H]([C@@H]3O[C@](O)(CO)[C@@H](C)C[C@H]3C)C[C@H]2C)CC[C@@H]([C@]2(C)CC[C@@]3(C[C@@H](O)[C@@H](C)[C@@H]([C@H](C)[C@H](OC)[C@H](C)C(=O)O)O3)O2)O1,inactive,–
COC(=O)[C@@]1(Cc2ccc(F)cc2)[C@H]2c3cc(C(=O)N4CCCC4)n(C[C@H](O)CO)c3C[C@H]2CN1C(=O)c1ccccc1,inactive,–
CCOc1ccc(-c2nnc3ccc(SC)nn23)cc1,inactive,–
c1ccc2cc3[nH]c(CN4CCCCC4)nc3cc2c1,inactive,–
O=C1c2ccccc2C(=O)N1CCCSc1ccccc1,-7.1% [at 11.4 µM],–
C/C(=C\c1ccco1)C1Nc2cccc3cccc(c23)N1,–,3.16 µM (active)
CS(=O)(=O)N1CCC2(CC1)CN(c1ccncc1)C2,inactive,–
COc1ccc(OC)c(C(=O)c2ccc(C(=O)O)cc2)c1,inactive,–
O=C(NCCCN1CCCCCC1)c1ccc(N2CCCC2=O)cc1,inactive,–
Cc1cccn2c(=O)c3cc(C(=O)NCc4ccccn4)n(C)c3nc12,inactive,–
O=C(CN1CCOc2ccccc21)N1CCC(Cc2ccccc2)CC1,inactive,–
c1ccc2c(Nc3ccncc3)nc(-c3ccoc3)nc2c1,inactive,–
COCCn1c(=O)c(CCc2ccccc2)nc2cncnc21,inactive,–
O=C(O)C1=CCCN(CCON=C(c2ccccc2)c2ccccc2)C1,inactive,–
Oc1ccccc1CNCc1ccccc1O,-9.4% [at 11.4 µM],–
CN1CCCC(OC(=O)COc2ccc(Br)cc2)C1 (configuration not stated),inactive,–
COc1ccc(OCC(=O)N2CCN(C(=O)c3cccs3)CC2)cc1,inactive,–
O=C(NCc1ccccn1)c1ccc2nc(-c3ccco3)c(-c3ccco3)nc2c1,–,3.98 µM (active)
